Assay outcomes deposited in PubChem by several laboratories.
Most compounds without a hit are left out; they make up all but 4.5% or so of the library.
Rtt109 HAT inh: C. albicans Rtt109 histone acetyltransferase inhibition; Q5AAJ8; inhibition, % at 34.9 µM; hit rate 0.16% among 330,000; AID 540336; purified Rtt109/Vps75, ThioGlo CoA-SH fluorescence, 4 h;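 active means inhibition of at least 50% in every replicate; inconclusive means best replicate reaches 50% inhibition but some replicates fall short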
Target sequence (Q5AAJ8 whole entry, looked up): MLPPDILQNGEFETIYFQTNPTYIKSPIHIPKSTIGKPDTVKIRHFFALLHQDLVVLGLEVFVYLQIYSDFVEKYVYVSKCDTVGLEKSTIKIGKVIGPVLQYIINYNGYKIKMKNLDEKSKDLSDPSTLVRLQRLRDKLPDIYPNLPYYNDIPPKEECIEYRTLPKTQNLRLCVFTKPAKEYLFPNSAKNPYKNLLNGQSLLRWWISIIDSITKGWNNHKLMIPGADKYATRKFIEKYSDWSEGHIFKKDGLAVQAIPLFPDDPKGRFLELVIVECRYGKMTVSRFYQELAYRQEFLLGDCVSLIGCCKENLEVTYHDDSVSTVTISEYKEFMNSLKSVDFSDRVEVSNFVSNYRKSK
GRK2 aptamer HTS: inhibitors of human GRK2 displacing RNA aptamer; bead flow cytometry, FAM-aptamer displacement from GRK2; hit rate 0.59% among 330,000; AID 488847; inhibition of aptamer binding, % at 10 µM; P25098;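 active means inhibition of aptamer binding above 40%, roughly 3 SD of noise, on plates passing a quality check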;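 further: median bead fluorescence of bound FAM aptamer so fluorescent compounds give negative values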
Rce1 inh: blocks yeast Ras-converting enzyme. calls only. Q03530. hit rate 0.27% among 290,000. yeast membranes, quenched prenylated peptide cleavage fluorescence;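 active means fall in fluorescence gain of 50% or more versus controls, with final raw signal at or below 3038400; inconclusive means same 50% fall but final raw signal above 3038400; inactive means fall in fluorescence gain under 50%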;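 further: plate controls were neutral control wells for no effect and wells lacking membranes for full effect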
HDAC3 inh: inhibitors of human histone deacetylase 3. recombinant HDAC3, fluorogenic peptide/trypsin coupled, fluorescence. inhibition, % at 8.3 µM. hit rate 0.15% among 320,000; in the data active means inhibition above about 26%, passing the limit was not always enough; inconclusive means no clear call, values can overlap the other calls
ALR H2O2 inh: blocks human ALR sulfhydryl oxidase activity; P55789; purified ALR, DTT oxidation, H2O2 HRP-luminol luminescence; inhibition, % (concentration not given with the values); hit rate 3.8% among 290,000; AID 485317;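 active means mean replicate inhibition above about 79%, with every replicate also reaching it, limit read from the data; inconclusive means only one of the two criteria met; inactive means mean below limit and not every replicate reaching it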
Target sequence (P55789 whole entry, looked up): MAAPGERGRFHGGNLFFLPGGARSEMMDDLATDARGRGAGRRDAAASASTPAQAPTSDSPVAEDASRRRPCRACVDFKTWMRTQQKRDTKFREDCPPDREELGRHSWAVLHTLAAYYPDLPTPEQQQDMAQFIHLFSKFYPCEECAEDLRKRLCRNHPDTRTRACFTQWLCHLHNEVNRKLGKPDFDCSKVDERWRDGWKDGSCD
Efflux pump mplx: inhibitors of Candida antifungal efflux pumps expressed in yeast; S. cerevisiae Candida pump triplex, Nile Red efflux; inhibition, % at 10 µM; hit rate 0.44% among 330,000; AID 485275;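 active means plate passing quality check with inhibition over a set limit, or well fluorescence over plate mean plus 4 SD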;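 further: Nile Red retained in pooled yeast measured as flow cytometry median fluorescence; 0% = buffer negative control and 100% = Enniatin B positive control; higher means more Nile Red kept so more efflux inhibition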
Cmpd fluor yeast: counter-screen for efflux pump inhibitors: compound fluorescence; shares compounds with Efflux pump mplx; S. cerevisiae AD/pABC3, flow cytometry; fluorescence ratio to DMSO, % at 10 µM; hit rate 4% among 1,700; AID 588517;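 active means fluorescence ratio to DMSO above its plate's cutoff, the plate mean ratio plus 5 SD, cut at about 210% in these data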;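 further: unstained yeast with no Nile Red so the signal is compound autofluorescence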
CaMdr1 efflux inh: inhibitors of Candida albicans Mdr1 efflux pump; shares compounds with Efflux pump mplx; S. cerevisiae AD/CaMDR1, Nile Red efflux, flow cytometry; inhibition, % at 10 µM; hit rate 1% among 1,700; in the data active means inhibition above about 26%;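 further: 0% = DMSO vehicle and 100% = reference inhibitor; higher means more Nile Red retained so more efflux inhibition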
Cdr2 pump inh: blocks the Candida albicans Cdr2 efflux pump in yeast; S. cerevisiae AD/CaCDR2, Nile Red retention, flow cytometry; AID 588520; Nile Red retention ratio vs DMSO, % at 10 µM; shares compounds with Efflux pump mplx; hit rate 4% among 1,700; in the data active means Nile Red retention ratio vs DMSO above about 190%;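 further: higher ratio means more blocking of Cdr2 efflux of the dye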
Cdr1 pump inh: blocks the Candida albicans Cdr1 efflux pump in yeast | shares compounds with Efflux pump mplx | S. cerevisiae AD/CaCDR1, Nile Red efflux, flow cytometry | inhibition, % at 10 µM | hit rate 1% among 1,700 | AID 588522;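 active means inhibition above the screen-wide mean plus twice its standard deviation, cut at about 32% in these data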
Starred values were filed as active, the others as inactive.

Screening COc1ccc2sc(-c3ccccc3OC)c(-c3ccc(OCCN4CCOCC4)cc3)c2c1 returned Rtt109 HAT inh 1, GRK2 aptamer HTS 0, Efflux pump mplx 128*, Cmpd fluor yeast 106, CaMdr1 efflux inh 89*, Cdr2 pump inh 94 and Cdr1 pump inh 100*.
`Cc1c(OCC(=O)N2CCC(C(=O)O)CC2)ccc2c3c(c(=O)oc12)CCC3` gave Rtt109 HAT inh -4, GRK2 aptamer HTS 1, Rce1 inh inactive, HDAC3 inh -11, ALR H2O2 inh -23 and Efflux pump mplx 0.
`COc1ccc2c(c1)OC[C@H]1[C@H]2N2C(=O)c3cc(C)ccc3NC(=O)[C@@]2(C)[C@H]1c1ccccc1` gave Rtt109 HAT inh 0, GRK2 aptamer HTS 0, HDAC3 inh 15, ALR H2O2 inh 0, Efflux pump mplx 5.1*, Cmpd fluor yeast 121, CaMdr1 efflux inh 1, Cdr2 pump inh 121 and Cdr1 pump inh 0.
Screening COc1ccc(CCNc2nc(-c3ccc(O)cc3)cs2)cc1OC returned Rtt109 HAT inh -2, GRK2 aptamer HTS 0, Rce1 inh inactive, HDAC3 inh 7, ALR H2O2 inh 1 and Efflux pump mplx 0.
Screening Cc1ccc(C(=O)CC(=O)COc2ccc(Cl)cc2C)cc1 returned Rtt109 HAT inh 0, GRK2 aptamer HTS 1, Rce1 inh inactive, HDAC3 inh -2, ALR H2O2 inh -6 and Efflux pump mplx 0.
For CC(C)CC[n+]1ccccc1/C=C/c1ccc(N(C)C)cc1 the results were Rtt109 HAT inh 1, GRK2 aptamer HTS 0, Rce1 inh inactive, HDAC3 inh 8, ALR H2O2 inh 99*, Efflux pump mplx 4.0*, Cmpd fluor yeast 955*, CaMdr1 efflux inh 4, Cdr2 pump inh 102 and Cdr1 pump inh 2.
`Cn1c(=O)c(=O)n(C)c2cc(N3CCCCC3)c(NS(=O)(=O)c3ccc([N+](=O)[O-])cc3)cc21` gave Rtt109 HAT inh 1, GRK2 aptamer HTS 2, Rce1 inh inactive, HDAC3 inh -3, ALR H2O2 inh 25 and Efflux pump mplx 0.
For CC(C)(C)NC(=S)NC(C)(C)C the results were Rtt109 HAT inh 7 and Rce1 inh inactive.
For CCn1c(-c2ccco2)nc2ccccc21 the results were Rtt109 HAT inh -6, GRK2 aptamer HTS 5, Rce1 inh inactive, HDAC3 inh -5, ALR H2O2 inh 6 and Efflux pump mplx 0.
Screening Cc1noc(C)c1COc1ccc(C(=O)NNC(=O)c2ccccc2F)cc1 returned Rtt109 HAT inh 2, GRK2 aptamer HTS 1, HDAC3 inh 1, ALR H2O2 inh -4 and Efflux pump mplx 0.
For O=C(COC(=O)CC1CCCC1)Nc1ccccc1[N+](=O)[O-] the results were Rtt109 HAT inh 2, GRK2 aptamer HTS 0, HDAC3 inh 4, Efflux pump mplx 0.9*, Cmpd fluor yeast 89, CaMdr1 efflux inh 0, Cdr2 pump inh 100 and Cdr1 pump inh 0.
`CC(=O)Nc1cccc(NC(=O)CSc2nccn2Cc2ccccc2)c1` gave Rtt109 HAT inh -4, GRK2 aptamer HTS 0, Rce1 inh inactive, ALR H2O2 inh 24 and Efflux pump mplx 0.
Cc1ccc(C)c(C(C)NC(=O)Cc2cccs2)c1 (centres undefined) was read as Rtt109 HAT inh 2, GRK2 aptamer HTS 0, Rce1 inh inactive, HDAC3 inh 3, ALR H2O2 inh 15 and Efflux pump mplx 0.
`Cn1nnnc1SCC(=O)Nc1ccccc1[N+](=O)[O-]` gave Rtt109 HAT inh 0, GRK2 aptamer HTS 0, Rce1 inh inactive, HDAC3 inh 5 and Efflux pump mplx 0.
`CN(C)C(CNC(=O)C1CCN(S(=O)(=O)c2ccccc2C(F)(F)F)CC1)Cc1ccccc1` (centres undefined) gave Rtt109 HAT inh 0.
Screening COc1ccccc1N(Cc1cc(=O)[nH]c2ccccc12)C(=O)c1ccc([N+](=O)[O-])cc1 returned Rtt109 HAT inh 30, GRK2 aptamer HTS 0, Rce1 inh inactive, HDAC3 inh 1, ALR H2O2 inh -8 and Efflux pump mplx 0.
For COc1cccc(N(C(=O)CNC(=O)c2ccco2)C(C(=O)NC2CCCC2)c2cccnc2)c1 (centres undefined) the results were Rtt109 HAT inh -3, GRK2 aptamer HTS 2, Rce1 inh inactive, HDAC3 inh 5, ALR H2O2 inh -8 and Efflux pump mplx 0.
Screening COc1ccc2noc3c2c1C(=O)c1ccccc1-3 returned Rtt109 HAT inh -7, GRK2 aptamer HTS 12, Rce1 inh inactive, Efflux pump mplx 0.9*, Cmpd fluor yeast 194, CaMdr1 efflux inh 1, Cdr2 pump inh 197* and Cdr1 pump inh 0.
`O=S(=O)(c1ccc(Cl)cc1)N1CCN(c2ncnc3sccc23)CC1` gave Rtt109 HAT inh 0, GRK2 aptamer HTS 0, HDAC3 inh 2, ALR H2O2 inh -6 and Efflux pump mplx 0.
Screening Cc1ccc(S(=O)(=O)N2CCC(C(=O)N3CCc4ccccc43)CC2)cc1C returned Rtt109 HAT inh -2.
